# Reference: PubChem BioAssay AID1069 (NMMLSC, 2008)
# The source made the active and inactive calls.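 How the source made its calls: active means high combined rank on largest and smallest cell-count-weighted shift across three tests, rank score above 45, floors 50 and 25 (some results past the limit were not filed as active); inactive means the rest.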
# Assay: activators of LNCaP cell differentiation, retest, confirmation, side scatter shift, flow cytometry (AID 1069);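 further: LNCaP human prostate cancer cells in low-serum medium with charcoal-stripped FBS; percent of cells with raised granularity gated so DMSO controls show 10%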
# Settings: 4 d, stronger effect = higher value
Compound,side scatter shift (at 100 µM),"side scatter shift (side scatter shift, at 10 µM)"
CCOc1ccc(C2SCC(=O)Nc3c2c(=O)[nH]n3C2CCCCCC2)cc1 (stereo not given),22.2% (inactive),10.5%
Clc1ccc(COC(Cn2ccnc2)c2ccc(Cl)cc2Cl)cc1 (stereo not given),18.2% (inactive),2.85%
CCn1c(=O)cc(OCC(=O)N2CCC3(CC2)OCCO3)c2ccccc21,6.7% (inactive),1.7%
Cc1ccc2c(c1)[C@@H]1CN(C)CC[C@@H]1N2C(=O)Nc1cccc(C(F)(F)F)c1,23.1% (inactive),10.6%
Cc1cc(OCC(=O)O)c2c3c(c(=O)oc2c1)CCCC3,5.1% (inactive),5.9%
O=C(COc1ccc2ccccc2c1)N1CCN(C2CCN(Cc3ccccc3)CC2)CC1,54.3% (inactive),5.8%
C[C@H]1CCC/C=C/C2C[C@H](O)CC2[C@H](O)/C=C/C(=O)O1 (stereo not given in full),8.7% (inactive),9.7%
Cc1nc2ccccc2c(=O)n1-c1ccc(F)cc1,8.9% (inactive),3.5%
CCn1c(=O)cc(OCC(=O)N2CCN(Cc3ccc4c(c3)OCO4)CC2)c2ccccc21,0% (inactive),3.6%
Cc1ccc(Cn2c(C)c3cnn(CC(=O)N4CCC5(CC4)OCCO5)c(=O)c3c2C)cc1,9.1% (inactive),3.35%
